Experimental findings from PubChem BioAssay (NCATS) are described below.

The nature of experiment [1]: AP1 Signaling Pathway (AID 357; active means well fitted curve in either direction with a large enough effect, not every such curve was filed as active;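 further: ME-180 reporter cells stimulated with EGF at its EC50 level; on the % scale 0 is the no-effect control and ±100 the full control effect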). The settings on record: ME-180 AP-1-bla reporter, EGF-induced, beta-lactamase ratio, 5 h. The gist of the method:
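Cells are seeded overnight, exposed to compound titrations and an EC50 level of EGF for 5 hours at 37 °C, then loaded with CCF4 dye for 2.5 hours. Beta-lactamase activity under the AP-1 element is read as a blue/green ratio.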

The target in experiment [2] is Cytochrome P450 1A2 (Homo sapiens) (UniProt P05177). Kind of experiment: p450-cyp1a2 (AID 410; calls by dose curve; further: potency means the concentration at half of the fitted maximal effect). The gist of the method: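 O-Demethylation of luciferin 6' methyl ether by human CYP1A2 is monitored as luciferase luminescence. Substrate sits at Km (100uM); enzyme is 20nM. Values are scaled to 57 uM furafylline as maximal inhibition.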
Chain of Cytochrome P450 1A2 (Homo sapiens) (P05177 whole entry, looked up): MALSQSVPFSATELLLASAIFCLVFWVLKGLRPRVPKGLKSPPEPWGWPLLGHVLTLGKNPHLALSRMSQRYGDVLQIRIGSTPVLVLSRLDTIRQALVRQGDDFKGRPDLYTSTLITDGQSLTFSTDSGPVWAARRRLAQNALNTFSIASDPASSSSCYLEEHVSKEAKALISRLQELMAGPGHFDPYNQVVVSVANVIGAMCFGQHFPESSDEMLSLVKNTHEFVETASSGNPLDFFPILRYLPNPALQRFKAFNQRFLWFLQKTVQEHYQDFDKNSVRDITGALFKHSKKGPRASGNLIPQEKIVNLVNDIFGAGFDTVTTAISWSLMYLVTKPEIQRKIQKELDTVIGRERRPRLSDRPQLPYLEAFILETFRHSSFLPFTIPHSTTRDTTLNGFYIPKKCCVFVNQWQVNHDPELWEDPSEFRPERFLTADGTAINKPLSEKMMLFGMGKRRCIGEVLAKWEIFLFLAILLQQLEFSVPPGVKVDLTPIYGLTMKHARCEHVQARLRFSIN
Experiment [3] is described as follows: NFAT Signaling Pathway (AID 444; active means well fitted curve in either direction with a large enough effect, not every such curve was filed as active;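 further: carbachol stimulus at about its EC50 of 1 µM final; on the % scale 0 is the no-effect control and ±100 the full control effect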). The settings on record: Jurkat NFAT-bla M1, carbachol, beta-lactamase ratio, 5 h. In a few lines: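 Jurkat cells carrying an NFAT-driven β-lactamase reporter and co-transfected muscarinic M1 receptor were treated with compound plus carbachol (1 uM final, an EC50 level) for 5 h at 37 °C. CCF4 loading followed for 1 h at RT; 460/530 nm ratio gave %activity.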

The nature of experiment [4]: Stat Signaling Pathway (AID 446; active means well fitted curve in either direction with a large enough effect, not every such curve was filed as active;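 further: ME-180 cervical cancer cells given 40 pM IL-6 alongside compound; SIE-controlled beta-lactamase reporter measured as 460/530 nm FRET emission ratio; on the % scale 0 is the no-effect control and ±100 the full control effect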). The settings on record: ME-180 (cervical carcinoma) SIE beta-lactamase reporter, IL-6 stimulated, 5 h. The gist of the method: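 Normalization used AC90 stimulation (300 pM IL-6) and AC90 inhibition (125 nM pan-JAK inhibitor at 40 pM IL-6). The underlying signal is SIE-driven beta-lactamase in ME-180 cells after 5 h IL-6 exposure with compound.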
In experiment [5] the target is Glucocorticoid receptor (Homo sapiens) (UniProt P04150). Kind of experiment: GR-GFP Redistribution (AID 450;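 active means compounds whose dose series gives a full or clear partial fitted curve of increased nuclear translocation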; further: potency means the concentration at half of the fitted maximal effect). The settings on record: U2OS GR-GFP nuclear translocation, laser cytometry, 2 h.
Chain of Glucocorticoid receptor (Homo sapiens) (P04150 whole entry, looked up, the tested form may be a part): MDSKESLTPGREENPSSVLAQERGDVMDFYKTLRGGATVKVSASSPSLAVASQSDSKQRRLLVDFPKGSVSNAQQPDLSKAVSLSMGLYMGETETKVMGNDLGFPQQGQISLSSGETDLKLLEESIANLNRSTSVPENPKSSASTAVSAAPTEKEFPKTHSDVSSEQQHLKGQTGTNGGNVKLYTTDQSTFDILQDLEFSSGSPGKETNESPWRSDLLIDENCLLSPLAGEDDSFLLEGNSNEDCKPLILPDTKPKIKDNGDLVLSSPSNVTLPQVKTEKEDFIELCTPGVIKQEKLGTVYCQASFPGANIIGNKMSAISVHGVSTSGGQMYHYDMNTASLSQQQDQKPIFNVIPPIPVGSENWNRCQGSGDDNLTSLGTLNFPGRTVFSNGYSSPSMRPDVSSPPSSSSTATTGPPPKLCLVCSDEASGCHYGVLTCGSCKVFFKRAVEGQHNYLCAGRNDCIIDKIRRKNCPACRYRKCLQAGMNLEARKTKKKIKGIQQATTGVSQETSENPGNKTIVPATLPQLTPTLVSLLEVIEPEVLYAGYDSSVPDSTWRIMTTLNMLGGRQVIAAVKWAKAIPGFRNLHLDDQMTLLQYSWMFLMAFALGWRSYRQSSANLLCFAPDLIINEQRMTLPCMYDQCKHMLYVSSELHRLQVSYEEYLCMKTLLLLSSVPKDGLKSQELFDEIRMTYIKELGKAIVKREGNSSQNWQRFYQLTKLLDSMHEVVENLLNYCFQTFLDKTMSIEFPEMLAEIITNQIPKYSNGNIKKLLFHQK
For experiment [6] the target is unchanged. Kind of experiment: GR-EFC Redistribution (AID 451; calls by dose curve; further: potency means the concentration at half of the fitted maximal effect). The settings on record: CHO-K1 GR-EFC translocation, beta-gal luminescence, 2 h. The gist of the method: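 CHO-K1 cells stably expressing nuclear-localized β-gal enzyme acceptor and GR fused C-terminally to the enzyme donor fragment; ligand-driven nuclear translocation restores β-gal by complementation. Compounds titrated up to 46 uM final, 2 h at 37 °C; luminescence read.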

For experiment [7], the target named is Mitogen-activated protein kinase 10 (Mus musculus) (UniProt Q61831). Kind of experiment: JNK3 AlphaScreen Assay (AID 530; active means well fitted curve in either direction with a large enough effect, not every such curve was filed as active;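 further: kinase came from lysate of stimulated human HepG2 cells; signal reports phosphorylation of biotinylated GST-cJun 1-79 at Ser73 with 10 µM ATP; on the % scale 0 is the no-effect control and ±100 the full control effect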). In a few lines:
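Phosphorylation of biotinylated GST-cJun(1-79) at Ser73 is measured by AlphaScreen proximity luminescence. Enzyme is JNK3 in HepG2 lysates activated with interleukin-1beta and tumor necrosis factor alpha; ATP is 10 uM final.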

Experiment [8] has as its target 3',5'-cyclic-AMP phosphodiesterase 4B (Homo sapiens) (UniProt Q07343). The experiment can be described thus: qHTS Assay for Inhibitors of PDE-IV (AID 607; active means well fitted activation curve with a large enough effect in the main read-out, with a control signal flat, not every such curve was filed as active; further: % of control where 0% means no effect). In a few lines: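 HEK293 ACTOne cells with CNG channel (1000/well), endogenous PDE4; membrane potential dye, compounds up to 22.9 uM final. Fluorescence Ex 535/Em 590; RO 20-1724 (100 uM final) as reference.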

Experiment [9] can be described thus: qHTS Assay for Lipid Storage Modulators (AID 1519; calls by dose curve). The settings on record: Drosophila S3 cells, BODIPY lipid droplet/cell ratio, laser cytometry, cells loaded with oleic acid; for activity change, negative = inhibition: at 25.7 µM (top of the series). In a few lines: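 Cells seeded at 5,000 per well were treated with compounds over a concentration series and loaded with oleic acid (400 uM, as added). Lipid droplet fluorescence (488 nm excitation, 500-530 nm channel) was read by laser-scanning cytometry and normalized to 20 uM Triacsin C.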

The target in experiment [10] is ATP-dependent 6-phosphofructokinase (Trypanosoma brucei brucei) (UniProt O15648). The experiment can be described thus: qHTS Assay to Find Inhibitors of T. brucei phosphofructokinase: hit validation (AID 492961). In a few lines:
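Percent activity derived from corrected luminescence, normalized between 0x and 1x enzyme controls, then fitted to concentration-response curves. Conditions: 1.25 nM PFK, 0.1 mM ATP, 0.5 mM F6P, 45 min RT.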

Experiment [11] concerns the target Ubiquitin carboxyl-terminal hydrolase 1 (Homo sapiens) (UniProt O94782). The experiment can be described thus: Inhibitors of USP1/UAF1: Pilot qHTS (AID 504865).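 Further: rhodamine fluorescence freed from ubiquitin-rhodamine substrate followed over time; top concentration of the series differs between compounds; on the % scale 0 is the no-effect control and ±100 the full control effect; nearly all actives have a fitted effect of over 35% in size.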 The gist of the method: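 USP1/UAF1 complex at 1 nM preincubated 15 min at room temperature with compound, then Ub-Rho substrate added at 150 nM final. Fluorescence (480/540 nm) read kinetically in 50 mM HEPES pH 7.8, 0.5 mM EDTA, 1 mM TCEP, 0.1 mg/ml BSA, 0.01% Tween-20.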

For experiment [12], the target named is Luciferin 4-monooxygenase (Photinus pyralis) (UniProt P08659). The experiment can be described thus: Biochemical firefly luciferase enzyme assay for NPC (AID 624030).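 Further: purified P. pyralis luciferase at 10 nM with luciferin and ATP substrate; 0% = DMSO and -100% = full luciferase inhibition by PTC124 control; nearly all actives have a fitted effect of over 70% in size.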 The gist of the method:
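Counter-screen for direct inhibition of the luciferase enzyme by approved-drug library compounds, run at 10 nM enzyme in 50 mM Tris acetate (final). Luminescence was read within 5 min of enzyme-buffer addition and normalized to PTC124 versus DMSO (0%).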

Experiment [13] is described as follows: qHTS profiling for inhibitors of Plasmodium falciparum proliferation (AID 504749).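 Further: 0% = DMSO vehicle and full inhibition = artemisinin control; nearly all actives have a fitted effect of over 60% in size.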 The settings on record: P. falciparum in erythrocytes, SYBR Green DNA, 72 h, at 12.8 µM (top of the series). In a few lines: (§1)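 Quantitative HTS: compounds pinned into medium, infected erythrocytes added (0.3% parasitemia, 2.5% hematocrit), 72 h culture at 37 C under 5% CO2. Saponin/Triton lysis with SYBR Green I, overnight RT, then fluorescence read.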

A further experiment concerns AS120. The description is as above. The settings on record: P. falciparum in erythrocytes, SYBR Green DNA, 72 h; series mostly up to 28.7 µM. In a few lines:
as §1

The next experiment has as its system CP201. The experiment is described as above. The settings on record: P. falciparum in erythrocytes, SYBR Green DNA, 72 h; series mostly up to 12.8 µM. The gist of the method:
as §1

The subject of a further experiment is CP238. The experiment is described as above. The settings on record: P. falciparum in erythrocytes, SYBR Green DNA, 72 h; series mostly up to 12.8 µM. In a few lines: as §1
A further experiment deals with CP262. The description is as above. The settings on record: P. falciparum in erythrocytes, SYBR Green DNA, 72 h; series mostly up to 12.8 µM. In a few lines:
as §1

A further experiment concerns CP265. The experiment is described as above. The settings on record: P. falciparum in erythrocytes, SYBR Green DNA, 72 h; series mostly up to 12.8 µM. In a few lines: as §1
The next experiment deals with FAB9. Described as above. The settings on record: P. falciparum in erythrocytes, SYBR Green DNA, 72 h; series mostly up to 12.8 µM. In a few lines:
as §1

The test system of the next experiment is JCK. The experiment is described as above. The settings on record: P. falciparum in erythrocytes, SYBR Green DNA, 72 h; series mostly up to 12.8 µM. The gist of the method:
as §1

Setting [14] is: at 7.69 µM (top of the series) unless noted.
[15] abbreviates: measured here: cell count channel max response.
Where [16] appears, read: measured here: lipid channel max response.

SMILES strings stand for the structures. Several values for one entry are separate records, joined by “and”; a condition that tells them apart may be missing. Equal values may be shown once. Inconclusive results are not listed. Activity calls are given as the source filed them. Unless noted, the call rests on the fitted dose curve; in most records, active means well fitted curve in the direction sought with a large enough effect; inconclusive means small, poorly fitted or top-dose-only effect, or another doubt; inactive means no such curve, though single readings can be large; an effect the other way counts as inactive or inconclusive.

Chain of 3',5'-cyclic-AMP phosphodiesterase 4B (Homo sapiens) (Q07343 whole entry, looked up): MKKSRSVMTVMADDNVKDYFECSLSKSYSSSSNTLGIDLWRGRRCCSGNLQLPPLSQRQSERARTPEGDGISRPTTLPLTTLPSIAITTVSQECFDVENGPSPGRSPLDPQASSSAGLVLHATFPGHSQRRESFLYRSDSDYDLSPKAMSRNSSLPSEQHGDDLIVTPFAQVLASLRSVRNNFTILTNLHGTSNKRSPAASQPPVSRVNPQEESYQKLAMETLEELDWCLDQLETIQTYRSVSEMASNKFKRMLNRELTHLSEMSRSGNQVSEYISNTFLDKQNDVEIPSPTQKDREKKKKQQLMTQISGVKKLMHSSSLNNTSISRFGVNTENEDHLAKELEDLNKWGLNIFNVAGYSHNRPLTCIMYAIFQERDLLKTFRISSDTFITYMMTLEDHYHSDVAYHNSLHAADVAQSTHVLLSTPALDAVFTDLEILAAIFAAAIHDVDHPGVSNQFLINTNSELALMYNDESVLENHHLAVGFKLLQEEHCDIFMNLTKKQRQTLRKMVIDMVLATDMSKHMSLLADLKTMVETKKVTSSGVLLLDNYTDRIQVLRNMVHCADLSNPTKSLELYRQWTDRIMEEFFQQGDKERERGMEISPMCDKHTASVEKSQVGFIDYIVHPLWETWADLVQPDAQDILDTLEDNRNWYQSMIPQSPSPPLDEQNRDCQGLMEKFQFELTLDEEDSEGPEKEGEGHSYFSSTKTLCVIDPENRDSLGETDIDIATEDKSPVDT
Chain of ATP-dependent 6-phosphofructokinase (Trypanosoma brucei brucei) (O15648 whole entry, looked up): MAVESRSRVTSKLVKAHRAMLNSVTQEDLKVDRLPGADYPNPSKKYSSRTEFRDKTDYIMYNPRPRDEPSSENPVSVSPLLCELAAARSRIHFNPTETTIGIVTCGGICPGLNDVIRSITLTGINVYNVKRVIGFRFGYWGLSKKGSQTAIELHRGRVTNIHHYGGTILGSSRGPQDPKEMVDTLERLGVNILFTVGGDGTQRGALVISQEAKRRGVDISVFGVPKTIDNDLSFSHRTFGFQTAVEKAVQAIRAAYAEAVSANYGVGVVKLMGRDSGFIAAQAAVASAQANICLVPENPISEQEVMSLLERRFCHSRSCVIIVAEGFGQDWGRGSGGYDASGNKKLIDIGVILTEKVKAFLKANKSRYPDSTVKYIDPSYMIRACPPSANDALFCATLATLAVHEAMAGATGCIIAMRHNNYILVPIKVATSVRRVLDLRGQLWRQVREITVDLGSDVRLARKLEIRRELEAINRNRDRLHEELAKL
Chain of Luciferin 4-monooxygenase (Photinus pyralis) (P08659 whole entry, looked up): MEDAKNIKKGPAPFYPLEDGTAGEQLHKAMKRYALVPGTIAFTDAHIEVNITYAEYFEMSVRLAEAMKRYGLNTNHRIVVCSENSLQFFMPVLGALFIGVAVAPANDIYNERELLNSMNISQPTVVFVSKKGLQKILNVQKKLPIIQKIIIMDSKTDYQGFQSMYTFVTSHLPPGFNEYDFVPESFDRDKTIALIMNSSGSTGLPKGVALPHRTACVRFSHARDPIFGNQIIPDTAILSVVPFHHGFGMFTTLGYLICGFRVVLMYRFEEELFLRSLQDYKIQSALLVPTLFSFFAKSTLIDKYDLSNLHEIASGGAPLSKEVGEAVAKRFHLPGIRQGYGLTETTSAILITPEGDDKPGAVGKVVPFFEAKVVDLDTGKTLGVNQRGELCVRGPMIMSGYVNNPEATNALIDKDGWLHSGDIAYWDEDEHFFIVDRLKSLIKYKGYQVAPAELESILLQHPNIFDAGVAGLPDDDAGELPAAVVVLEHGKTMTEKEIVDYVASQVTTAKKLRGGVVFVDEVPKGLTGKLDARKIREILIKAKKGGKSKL
Chain of Ubiquitin carboxyl-terminal hydrolase 1 (Homo sapiens) (O94782 whole entry, looked up): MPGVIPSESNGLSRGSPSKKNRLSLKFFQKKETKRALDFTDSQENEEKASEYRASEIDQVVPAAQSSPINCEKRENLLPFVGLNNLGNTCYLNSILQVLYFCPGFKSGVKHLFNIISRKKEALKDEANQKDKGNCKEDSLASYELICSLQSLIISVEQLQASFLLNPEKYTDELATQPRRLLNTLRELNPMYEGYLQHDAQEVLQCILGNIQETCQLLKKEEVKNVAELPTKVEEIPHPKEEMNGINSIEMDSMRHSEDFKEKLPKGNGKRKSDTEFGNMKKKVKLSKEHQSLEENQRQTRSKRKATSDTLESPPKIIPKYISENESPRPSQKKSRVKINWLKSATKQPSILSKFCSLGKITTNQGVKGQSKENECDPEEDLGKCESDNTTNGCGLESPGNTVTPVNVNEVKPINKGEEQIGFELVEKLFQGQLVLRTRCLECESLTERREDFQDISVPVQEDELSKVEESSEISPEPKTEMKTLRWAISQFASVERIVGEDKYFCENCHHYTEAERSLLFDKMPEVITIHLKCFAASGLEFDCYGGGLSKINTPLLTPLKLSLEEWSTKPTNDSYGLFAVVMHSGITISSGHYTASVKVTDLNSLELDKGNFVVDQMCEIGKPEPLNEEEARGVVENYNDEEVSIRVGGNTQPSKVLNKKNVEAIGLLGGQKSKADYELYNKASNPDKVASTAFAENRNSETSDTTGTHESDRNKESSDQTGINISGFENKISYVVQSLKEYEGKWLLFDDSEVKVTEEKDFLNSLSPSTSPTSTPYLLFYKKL

Take `COc1ccccc1OC[C@H](O)COC(N)=O`: the values for the activity change, negative = inhibition in experiment [1] (setting [14]), in experiment [3] (setting [14]) and in experiment [9] were -6.22% [at 17.2 µM] (inactive), -5.33% [at 17.2 µM] (inactive) and 1.49% (inactive), respectively. In addition, the values for the Potency in experiment [2], in [5] and in experiment [6] were 10 µM (active), > 20.6 µM (inactive) and > 20.6 µM (inactive), respectively. Further, the activity, negative = inhibition is 10.4% [at 17.2 µM] (inactive) in experiment [4] (setting [14]), 3.95% (inactive) in experiment [13] (parasite line A) and 18.1% (inactive) in experiment [13] (parasite line B). The Potency result (in experiment [7]; in experiment [8]; in experiment [11]; in the experiment with AS120; in the experiment on CP201; in the experiment with CP238) was “inactive” in each case. The Potency result with CP262, in the experiment with CP265, in the experiment on FAB9 and with JCK was “inactive” throughout. The figures for the max response in experiment [9] (setting [15]) and in [9] (setting [16]) were -1.12% and 2.55%, respectively. Moreover, the call in experiment [10] and in experiment [12] was inactive.

In the case of `CCCN[C@@H](C)C(=O)Nc1c(C)csc1C(=O)OC`, the activity change, negative = inhibition is 8.34% [at 17.2 µM] (inactive) in experiment [1] (setting [14]), -13.1% [at 17.2 µM] (inactive) in experiment [3] (setting [14]) and -2.12% (inactive) in experiment [9]. For the same compound, the Potency in [2] is 12.6 µM (active); in [5], > 20.6 µM (inactive); in [6], > 20.6 µM (inactive). The figures for the activity, negative = inhibition in [4] (setting [14]), in experiment [13] (parasite line A) and in experiment [13] (parasite line B) were -0.411% [at 17.2 µM] (inactive), 6.61% (inactive) and 16.5% (inactive), respectively. The Potency entry (in experiment [7]; in experiment [8]; with AS120; with CP201; with CP238; in the experiment on CP262) was “inactive” each time. Further, the Potency entry in the experiment on CP265, in the experiment on FAB9 and with JCK was “inactive” throughout. Also, the max response in [9] (setting [15]) was -6.57%; in experiment [9] (setting [16]), -14.2%. For the same compound, the compound was called inactive in experiment [10] and in experiment [12].

Consider `COc1ccc(C[C@@H]2c3cc(OC)c(OC)cc3CC[N@+]2(C)CCC(=O)OCCCCCOC(=O)CC[N@@+]2(C)CCc3cc(OC)c(OC)cc3[C@H]2Cc2ccc(OC)c(OC)c2)cc1OC`, for which the activity change, negative = inhibition in experiment [1] (setting [14]) was -6.73% [at 17.2 µM] (inactive); in experiment [3] (setting [14]), -23.4% [at 17.2 µM] (inactive); in experiment [9], -3.87% (inactive). For the same compound, the Potency entry (in experiment [2]; in experiment [7]; in experiment [8]; in experiment [11]; in the experiment on AS120; in the experiment with CP201) was “inactive” throughout. Moreover, the Potency entry with CP238, with CP262, with CP265, with FAB9 and in the experiment with JCK was “inactive” in each case. Also, the activity, negative = inhibition in [4] (setting [14]) was 10.6% [at 17.2 µM] (inactive); in [13] (parasite line A), -5.94% (inactive); in experiment [13] (parasite line B), 13.8% (inactive). Further, the Potency in [5] and in experiment [6] was > 20.6 µM (inactive) each time. In addition, the results for the max response in [9] (setting [15]) and in [9] (setting [16]) were 15.3% and 6.6%, respectively. Further, the result in experiment [10] and in experiment [12] was inactive.

For the compound `C[C@@]12C[C@@H](O)[C@H]3[C@@H](CCC4=CC(=O)CC[C@]43C)[C@H]1CC[C@H]2C(=O)CO`, the activity change, negative = inhibition in [1] (at 17.2 µM (top of the series)) was 4.07% (inactive); in experiment [1] (at 38 µM (top of the series)) it was -3.18% (inactive); in [3] (at 17.2 µM (top of the series)), 0.118% (inactive); in experiment [3] (at 38 µM (top of the series)), -0.571% (inactive); in experiment [9], -3.75% (inactive). Besides, the activity, negative = inhibition in experiment [4] (at 17.2 µM (top of the series)) was -0.637% (inactive); in experiment [4] (at 38 µM (top of the series)) it was -1.77% (inactive). In addition, the Potency in [5] is 74.2 nM (active) and 8.8 nM (active); in experiment [6], 0.179 µM (active). In addition, the Potency entry in [8] and in experiment [11] was “inactive” each time. The max response in [9] (setting [15]) was -3.56%; in [9] (setting [16]) it was -9.53%.
